In PubChem BioAssay AID1578 (Sanford-Burnham Center for Chemical Genomics, 2009) one finds inhibition data, which are given here for 26 compounds.

Structures are written as SMILES. Screen size: about 290,000 compounds; about 3,000 (1%) were called active. The sample as a whole holds a higher share of actives than the screen did. Values without a mark were called inactive. No stated cut-off is given here; in the data, active means inhibition mostly above about 36% (no sharp cut-off); inactive means mostly below about 34%.

The assay in a line: inhibition of NOD1-driven NF-kB reporter – cell-based, luminescence, uHTS, primary screen (AID 1578).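 Further: HEK-293T reporter cells stimulated with the NOD1 agonist gamma-tri-DAP.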 The conditions noted are these: NOD1-driven NF-kB luciferase reporter cells, at 4 µM, hits give high values. On the technique in general: In a reporter assay the amount or activity of a reporter protein is the signal.
In the case of `Clc1ccccc1OCCCOc1cccc2cccnc12`, the inhibition is -0.6%. The figure for `O=C(NCc1ccccc1)C1CCC(CNS(=O)(=O)c2cccs2)CC1` (stereo unspecified) is -1.7%. To `COc1ccc(CNC(=O)c2cc3cccc(OC)c3oc2=N)cc1` belongs 4.1%; to `CCN1CCN(CC(=O)N/N=C/c2cc(Br)cs2)CC1`, 104% (active); to `O=C(c1ccc2ccccc2c1)N1CCCCC1`, 14.9%. The figure for `Cc1ccc(S(=O)(=O)c2cc3c(=O)n4ccccc4nc3n(C)c2=N)cc1C` is -7.1%; for `OC(COC(c1ccc(Cl)cc1)c1ccc(Cl)cc1)CN1CCCC1` (stereo unspecified) it is -28.8%; for `Cc1ccc(N(Cc2cc3ccc(C)cc3[nH]c2=O)C(=O)c2ccco2)cc1` it is -4%. On to `Cc1sc2ncnc(NCC3COc4ccccc4O3)c2c1C` (stereo unspecified), for which the inhibition was 44.6%. Regarding `OCCCC1CCCN(Cc2cn[nH]c2-c2ccc(F)cc2F)C1` (stereo unspecified), the inhibition was 75% (active). To `O=C(Nc1ccn(Cc2cccc3ccccc23)n1)c1cccnc1` belongs 7.1%. The figure for `FC(F)(F)c1cnc(Sc2nnc(-c3cccs3)n2CC2CCCO2)c(Cl)c1` (stereo unspecified) is -14.9%; for `O=C(NC1CCCC1)c1ccc(Cl)c(S(=O)(=O)N2CCCCC2)c1` it is 10.6%; for `COP(=O)(OC)C(Nc1ccc([N+](=O)[O-])cc1)c1ccccc1` (stereo unspecified) it is -11.2%. As for `NC(N)=NC(=S)Nc1ccc(Cl)cc1`, the inhibition is -15.3%.

On to `N#Cc1c(Cl)nsc1NC(=O)c1ccccc1`, for which the inhibition is 89.1% (active). To `COc1ccc(-n2c(C)c3c(OC)cccc(=O)c3c2C)cc1` belongs 16.3%. `COc1ccccc1N1CCN(C(=O)C2CC=CCC2C(=O)O)CC1` (stereo unspecified): the inhibition was -7.7%. As to `COc1ccc(N2CC(C(=O)N3CCN(C)CC3)CC2=O)cc1` (stereo unspecified), the inhibition was 3.9%. `CCOc1cc(CNc2ccccc2)cc(Br)c1OCC(=O)NC(C)(C)C`: the inhibition is 4.8%. To `c1ccc(-c2noc(-c3ccc4c(c3)OCO4)n2)nc1` belongs 64.7% (active); to `Cc1cc(OCC(=O)N2CCN(c3ccccc3)CC2)c2c(C)cc(=O)oc2c1`, -49.6%. To `CCOC(=O)[C@@H]1[C@H]2COc3ccc(Br)cc3[C@H]2N2C(=O)N(c3ccc(C)cc3)C(=O)[C@]12C` belongs -18.3%; to `c1ccc(-c2noc(-c3ccc4c(c3)OCO4)n2)cc1`, -47.3%. To `Cc1cccc(N2CCN(C(=O)c3ccc4nc(-c5ccco5)c(-c5ccco5)nc4c3)CC2C)c1` (stereo unspecified) belongs 60.5% (active); to `O=C(c1ccc(Cl)cc1)C1CCCN(Cc2ccc(Oc3ncccn3)cc2)C1` (stereo unspecified), 19.6%.

The inhibition is the relative decrease from the control value, in per cent.
